Test results as given in ChEMBL document CHEMBL3433997, “St. Jude Leishmania screening dataset” (2016).

Tests used:
Format in all cases: functional
[1] = biological target: Solute carrier family 2, facilitated glucose transporter member 1 (Homo sapiens) (UniProt P11166); assay: ST_JUDE_LEISH: Cytotoxicity at 2uM final concentration against transgenic Leishmania Mexicana promastigotes LmGLUT1 that are glucose transport deficient and complemented with the human glucose transporter GLUT1. Activity is measured by DNA content using SYBR green in vitro
Chain of Solute carrier family 2, facilitated glucose transporter member 1 (Homo sapiens) (P11166 whole entry): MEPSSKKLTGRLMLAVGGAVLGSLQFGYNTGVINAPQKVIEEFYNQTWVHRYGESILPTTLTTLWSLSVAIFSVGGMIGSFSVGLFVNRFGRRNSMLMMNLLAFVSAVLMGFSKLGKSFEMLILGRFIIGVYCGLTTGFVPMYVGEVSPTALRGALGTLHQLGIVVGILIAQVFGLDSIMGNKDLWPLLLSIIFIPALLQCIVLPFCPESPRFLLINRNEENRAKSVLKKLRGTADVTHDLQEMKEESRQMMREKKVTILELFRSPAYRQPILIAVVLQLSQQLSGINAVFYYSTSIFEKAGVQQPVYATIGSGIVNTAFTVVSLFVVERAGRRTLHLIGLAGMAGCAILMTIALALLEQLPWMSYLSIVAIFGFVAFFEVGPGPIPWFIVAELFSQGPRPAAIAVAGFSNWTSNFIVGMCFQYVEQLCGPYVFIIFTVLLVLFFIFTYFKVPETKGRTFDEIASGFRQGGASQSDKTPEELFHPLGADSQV

[2] = biological target: Hexose transporter 1 (Plasmodium falciparum) (UniProt O97467); assay: ST_JUDE_LEISH: Cytotoxicity at 2uM final concentration against transgenic Leishmania Mexicana promastigotes LmPfHT that are glucose transport deficient and complemented with the Plasmodium falciparum hexose transporter. Activity is measured by DNA content using SYBR green in vitro
[3] = biological target: Glucose transporter (Leishmania mexicana) (UniProt O61059); assay: ST_JUDE_LEISH: Cytotoxicity at 2uM final concentration against transgenic Leishmania Mexicana promastigotes LmGT2 that are glucose transport deficient and complemented with the L. Mexicana glucose transporter 2. Activity is measured by DNA content using SYBR green in vitro

Row | Compound | inhibition [1] [%] | inhibition [2] [%] | inhibition [3] [%]
1 | Oc1cccc(/C=N/Nc2ccnc3cc(Cl)ccc23)c1 | 4.49 | 0.91 | 3.14
2 | O=C(CSc1nc(-c2ccccc2Cl)ns1)Nc1cccc(F)c1 | -0.07 | -0.93 | 5.3
3 | Cn1c(-c2ccccc2)cc2c3c(N)nc(N)nc3ccc21 | 105 | 104 | 98.2
4 | COC(=O)C(C)(C)Cc1c(SC(C)(C)C)c2cc(C(C)C)ccc2n1Cc1ccc(Cl)cc1 | 2.2 | 5.38 | -0.32
5 | Cc1nnc(NC(=O)c2cn(-c3ccccc3)nc2-c2ccccc2C)o1 | 1.69 | 2.78 | 2
6 | COc1ccccc1-c1nc2nc(N)nc(N)c2nc1-c1ccccc1OC | 0.82 | 1.25 | 1.01
7 | O=C(/C=C/c1ccc(Cl)c(Cl)c1)NCCCCCN1CCCN(C(=O)Nc2cc(F)cc(F)c2)CC1 | 9.22 | 8.04 | 8.86
8 | C=CC[C@H](C[C@H](O)[C@H](Cc1ccccc1)NC(=O)c1nn(-c2ccccc2)nc1C)C(=O)NC1CCCCC1 | 2.06 | 2.34 | 2.36
9 | N=C(N)Nc1nc(-c2cc(NC(=O)C(F)(F)F)cc([N+](=O)[O-])c2)cs1 | 0.23 | 0.51 | 1
10 | O=C(Nc1ccc(-c2nc3ccccc3[nH]2)cc1)c1cccc(S(=O)(=O)N2CCCC2)c1 | 6.3 | 2.8 | 5.05
11 | COc1ccc(N2C(=O)c3c(c4ccccc4n3C)C2c2ccccc2O)cc1 (stereo not given) | 6.27 | 4.4 | 5.53
12 | Cc1nc2nc(N)nc(N)c2c(C)c1Cc1ccc(O)cc1 | -0.09 | -2.78 | 4.5
13 | COc1ccc(C=NNc2nc3ccccc3[nH]2)cc1O | -3.31 | -1.02 | 1.86
14 | COc1cc(C(=O)N2CCC(CCN3CCC4(CC3)CN(S(C)(=O)=O)c3ccccc34)CC2Cc2ccc(Cl)c(Cl)c2)cc(OC)c1OC (stereo not given) | 3.23 | 4.25 | 3.27
15 | CCCCCn1c(Sc2ccc(C#N)c([N+](=O)[O-])c2)nnc1-c1ccc(OC)cc1 | 9.26 | 6 | 4.8
